{"source": "PubChem BioAssay AID1063", "about": "(University of Pittsburgh Molecular Library Screening Center, 2008)", "note": "Out of some 200,000 compounds screened, about 18,000 (9%) were called active. No stated cut-off is given here; in the data, active means inhibition above about 50%; inactive means the rest. This excerpt belongs to a sample that is enriched for actives."}
{"experiment": "Leishmania major promastigote growth inhibition, primary screen (AID 1063);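 further: promastigotes grown with compound for 44 hours at 28 °C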", "conditions": "Leishmania major promastigotes, resazurin fluorescence viability; at 10 µM; hits give high values"}
{"compound": "COC(=O)Cn1c2ccc(C)cc2c2nc(C)sc21", "inhibition": "-6.29% (inactive)"}
{"compound": "Cc1ccc(C)n1C(Cc1ccccc1)C(=O)O", "note": "(centres undefined)", "inhibition": "-7.64% (inactive)"}
{"compound": "CC(C)CC(=O)N/C(N)=N/c1nc2ccccc2s1", "inhibition": "95.3% (active)"}
{"compound": "Cc1c(-c2nn(C)c(=O)c3ccccc23)oc2ccc(F)cc2c1=O", "inhibition": "94.9% (active)"}
{"compound": "C=CCn1cc(C(=O)NCc2ccc(Cl)cc2)c(=O)c2cc(S(=O)(=O)N(CC)CC)ccc21", "inhibition": "13.9% (inactive)"}
{"compound": "Cc1ccc(C(=O)Nc2cccc3ncccc23)cc1[N+](=O)[O-]", "inhibition": "0.51% (inactive)"}
{"compound": "Cc1cnc(C(=O)OCC(=O)N2CCc3ccccc32)cn1", "inhibition": "5.21% (inactive)"}
{"compound": "Clc1ncn(CCOc2ccccc2)c1Cl", "inhibition": "-6.41% (inactive)"}
{"compound": "O=C(c1cccc(F)c1)N1CCN(c2ccc([N+](=O)[O-])c3cccnc23)CC1", "inhibition": "45.7% (inactive)"}
{"compound": "O=[N+]([O-])c1ccccc1Nc1ccc(O)cc1", "inhibition": "5.07% (inactive)"}
{"compound": "O=c1c([N+](=O)[O-])cccn1Cc1ccc(F)cc1Cl", "inhibition": "13.1% (inactive)"}
{"compound": "CCOC(=O)C1CCN(c2ncnc3c2c(-c2ccccc2)cn3-c2ccc(C)cc2)CC1", "inhibition": "-6.27% (inactive)"}
{"compound": "Cc1ccc(NC(=O)CSCC(=O)NC2CCCCC2)cc1", "inhibition": "14.3% (inactive)"}
{"compound": "Cc1ccc(/C=C(\\C#N)C(=O)Nc2cccc3ncccc23)o1", "inhibition": "55.2% (active)"}
{"compound": "S=C(NCc1ccc(Cl)cc1)NC1CCCCC1", "inhibition": "57.3% (active)"}
{"compound": "CCCn1c(SCC(=O)Nc2cccc(C(=O)OCC)c2)nnc1-c1ccoc1C", "inhibition": "23.8% (inactive)"}
{"compound": "CN1CCN(/N=C/c2ccc(-c3ccc([N+](=O)[O-])cc3)o2)CC1", "inhibition": "-3.39% (inactive)"}
{"compound": "Cc1nn(CC2CC2)c(=O)n1N(C)c1ncc(C(F)(F)F)cc1Cl", "inhibition": "74.1% (active)"}
{"compound": "O=C(O)CSCC(=O)Nc1ccc(C(F)(F)F)cc1", "inhibition": "-3.47% (inactive)"}
{"compound": "Cc1ccc(S(=O)(=O)C(C#N)c2nc3ccccc3nc2N2CCCC2)cc1C", "note": "(centres undefined)", "inhibition": "-2.26% (inactive)"}
{"compound": "CCc1c(C)nc2c(OC)cccc2c1Cl", "inhibition": "-3.45% (inactive)"}
{"compound": "CC(=O)c1ccc(NC(=O)Nc2ccc([N+](=O)[O-])cc2C)cc1", "inhibition": "-1.56% (inactive)"}
{"compound": "CCN(CC)CCCNC(=O)c1cc(-c2cccc(Cl)c2)on1", "inhibition": "87.4% (active)"}
{"compound": "CCOC(=O)Cn1c(=O)oc2cc(S(=O)(=O)NCC3CCCO3)ccc21", "note": "(centres undefined)", "inhibition": "-5.87% (inactive)"}
{"compound": "C=CCOC(=O)C1=C[C@@H](c2ccccc2)C[C@@H](OCc2ccc(CO)cc2)O1", "inhibition": "13.8% (inactive)"}
{"compound": "CC(=O)Nc1ccc(S(=O)(=O)Nc2nccc(/C=C/c3ccccc3F)n2)cc1", "inhibition": "-6.64% (inactive)"}
{"compound": "CCOc1ccc(C(CC(=O)O)NC(=O)C23CC4CC(CC(C4)C2)C3)cc1OC", "note": "(centres undefined)", "inhibition": "3.74% (inactive)"}
{"compound": "CC(Sc1nnnn1C)C(=O)NC(=O)NC1CCCCC1", "note": "(centres undefined)", "inhibition": "-2.91% (inactive)"}
{"compound": "O=C(NC1CCCCC1)C1CCCN(S(=O)(=O)c2ccc(Br)s2)C1", "note": "(centres undefined)", "inhibition": "12.5% (inactive)"}
{"compound": "CCOC(=O)C1C(c2ccc(Cl)cc2)NC(=S)NC1(O)C(F)(F)F", "note": "(centres undefined)", "inhibition": "-2.87% (inactive)"}
{"compound": "COc1ccc(C)cc1-n1nnnc1SCc1nc2ccccc2c(=O)[nH]1", "inhibition": "2.27% (inactive)"}
{"compound": "COc1ccc2c(c1)C(SCC(=O)NCc1ccccc1)CC(C)(C)O2", "note": "(centres undefined)", "inhibition": "-6.83% (inactive)"}
{"compound": "CC(=O)Oc1ccc(C(=O)Nc2nccs2)cc1", "inhibition": "-7.34% (inactive)"}
{"compound": "COc1ccccc1NC(=O)CSc1nnc(C)n1CC1CCCO1", "note": "(centres undefined)", "inhibition": "-2.8% (inactive)"}
{"compound": "COc1ccccc1C(=O)Nc1ccc(NC(=O)c2ccco2)c(C)c1", "inhibition": "3.48% (inactive)"}
{"compound": "OCC(O)CN(c1ccccc1)c1ccccc1", "note": "(centres undefined)", "inhibition": "-1.63% (inactive)"}
{"compound": "C=CCCC(=O)Nc1nc(C)c(-c2csc(Nc3ccc(Cl)cc3)n2)s1", "inhibition": "40.7% (inactive)"}
{"compound": "CC(C)CC(=O)NC(=S)NNC(=O)c1cccc([N+](=O)[O-])c1", "inhibition": "7% (inactive)"}
{"compound": "Cn1c(=O)c2c(nc(N3CCCCCC3)n2CC(O)COc2ccc(Cl)cc2)n(C)c1=O", "note": "(centres undefined)", "inhibition": "56.5% (active)"}
{"compound": "Fc1cccc(Cc2noc(CN3CCN(c4cnccn4)CC3)n2)c1", "inhibition": "-3.37% (inactive)"}
{"compound": "Cc1ccc(Oc2cc(NC(=O)CCCn3nc(C)c([N+](=O)[O-])c3C)cc([N+](=O)[O-])c2)cc1", "inhibition": "98.4% (active)"}
{"compound": "CCn1c(COc2c(C)cccc2C)nnc1SCc1nc2ccccc2c(=O)[nH]1", "inhibition": "4.15% (inactive)"}
{"compound": "Cc1ccc(C)c(NC(=O)CCC(=O)N/N=C2/CC(=O)CC(C)(C)C2)c1", "inhibition": "-2.4% (inactive)"}
{"compound": "O=[N+]([O-])c1ccc2c(c1)C(N1CCOCC1)/C(=C/C1(O)CCCCC1)O2", "note": "(centres undefined)", "inhibition": "-7.12% (inactive)"}
{"compound": "CCc1ccc(NC(=O)C(=O)N/N=C(\\C)CC(=O)NCCOC)cc1", "inhibition": "-2.29% (inactive)"}
{"compound": "Cc1cccc(NC(=S)NC23CN4CN(CN(C4)C2)C3)c1", "inhibition": "-0.78% (inactive)"}
{"compound": "CCOC(=O)c1nc(Nc2ccc(C(=O)OC)cc2)c2ccccc2n1", "inhibition": "16.3% (inactive)"}
{"compound": "COc1ccc(CCNC(=O)COC(=O)/C=C/c2cccs2)cc1OC", "inhibition": "4.8% (inactive)"}
{"compound": "C/C=C/c1ccc(OCCCCN2CCC(C)CC2)c(OC)c1", "inhibition": "95.6% (active)"}
{"compound": "C=C(C)c1cccc(C(C)(C)NC(=O)NCCN(CC)CC)c1", "inhibition": "4.54% (inactive)"}
{"compound": "CNC(=O)COC(=O)c1cc(-c2ccc(OC)cc2)nc2ccccc12", "inhibition": "6.03% (inactive)"}
{"compound": "CC(=O)c1cccc(NC(=O)[C@@H](NC(N)=O)C(C)C)c1", "inhibition": "6.23% (inactive)"}
{"compound": "O=C(Nc1ccccc1Cl)c1ccc2nsnc2c1", "inhibition": "-3.57% (inactive)"}
{"compound": "Cc1ccc(SCCC(=O)Nc2cc(C)on2)cc1", "inhibition": "-6.06% (inactive)"}
{"compound": "CC1(C)C(c2cccs2)=[N+]([O-])C2(CCCCC2=O)N1O", "note": "(centres undefined)", "inhibition": "-6.22% (inactive)"}
{"compound": "O=C(COc1cc(Cl)c(Cl)cc1Cl)NCCc1ccccn1", "inhibition": "-5.85% (inactive)"}
{"compound": "c1ccc2cc3c(NCCN4CCOCC4)ccnc3cc2c1", "inhibition": "100% (active)"}
{"compound": "COC(=O)C(C)NC(=O)COc1ccc2ccccc2c1", "note": "(centres undefined)", "inhibition": "9.52% (inactive)"}
{"compound": "COc1ccc(CCc2nnc(CCC(=O)NCc3cnn(-c4ccccc4C)c3)o2)cc1", "inhibition": "6.37% (inactive)"}
{"compound": "Cc1ccccc1C(CC(=O)c1cccs1)C(C#N)C#N", "note": "(centres undefined)", "inhibition": "83.5% (active)"}
{"compound": "O=C(Cn1cc(-c2nnnn2-c2ccc(Cl)cc2)c(=O)c2ccccc21)c1ccccc1", "inhibition": "-4.69% (inactive)"}
{"compound": "COCc1[nH]nc2c1C(C1C=CCCC1)C(C#N)=C(N)O2", "note": "(centres undefined)", "inhibition": "45.2% (inactive)"}
{"compound": "Cc1ccc(OCc2n[nH]c(=S)n2-c2ccc(C)cc2)cc1", "inhibition": "1.58% (inactive)"}
{"compound": "N#Cc1c(NC(=O)CCCl)sc2c1CCCCC2", "inhibition": "-0.81% (inactive)"}
{"compound": "CCCCCC(=O)Nc1ccc(-c2cn3cccnc3n2)cc1", "inhibition": "-7.19% (inactive)"}
{"compound": "CCOC(=O)N1CCN(C(=S)Nc2ccc(C)cc2C)CC1", "inhibition": "-7.01% (inactive)"}
{"compound": "CCOC(=O)NC(=O)/C(C#N)=C\\c1ccccc1", "inhibition": "-7% (inactive)"}
{"compound": "CN1CCCN(C(=O)C2CCCCC2)CC1", "inhibition": "0.8% (inactive)"}
{"compound": "Brc1ccc(OCCn2ccnc2)cc1", "inhibition": "9.23% (inactive)"}
{"compound": "N#C/C(=C/c1cccc([N+](=O)[O-])c1)c1nnc2n1CCCCC2", "inhibition": "81.3% (active)"}
{"compound": "CC(C(=O)O)n1cnc2sc3c(c2c1=O)CCCC3", "note": "(centres undefined)", "inhibition": "-4.65% (inactive)"}
{"compound": "Oc1c(CN2CCN(c3ccc(F)cc3)CC2)cc(Cl)c2cccnc12", "inhibition": "100% (active)"}
{"compound": "CCN1CN(Cc2ccccc2)CNC1=S", "inhibition": "-5.52% (inactive)"}
{"compound": "COC(=O)c1ccc(/C=N/OCC(=O)Nc2cc(F)ccc2F)cc1", "inhibition": "6.63% (inactive)"}
{"compound": "OC(COc1ccc2ccccc2c1)CN1CCOCC1", "note": "(centres undefined)", "inhibition": "59.9% (active)"}
{"compound": "COc1ccc(NC(=O)C(Br)C(C)C)cc1", "note": "(centres undefined)", "inhibition": "-2.81% (inactive)"}
{"compound": "COCCCNc1nc2c(-c3cccc(C(F)(F)F)c3)nnn2c2ccccc12", "inhibition": "0.99% (inactive)"}
{"compound": "O=C(NCc1ccncc1)C(=O)NCc1ccco1", "inhibition": "-7.02% (inactive)"}
{"compound": "CCn1c2ccccc2c2cc(NC(=O)COC(=O)c3cc(S(=O)(=O)N4CCCCC4)ccc3Cl)ccc21", "inhibition": "73.8% (active)"}
{"compound": "Cc1cc(C)c(NC(=O)CS(=O)CC(=O)Nc2cccnc2)c(C)c1", "note": "(centres undefined)", "inhibition": "-5.42% (inactive)"}
{"compound": "CC(=O)N(CN1C(=O)C2C3C=CC(C3)C2C1=O)c1cccc(Cl)c1", "note": "(centres undefined)", "inhibition": "-6.29% (inactive)"}
{"compound": "CCOC(=O)c1ccccc1NC(=O)CSc1nc2ccccc2c(=O)[nH]1", "inhibition": "6.6% (inactive)"}
{"compound": "CCCN(CC(=O)Nc1ccc(C(N)=O)cc1)CC(=O)Nc1ccccc1C", "inhibition": "7.98% (inactive)"}
{"compound": "Cc1cc2c(cc1C)[n+](C)cn2CC(O)COCC1CC=CCC1", "note": "(centres undefined)", "inhibition": "-1.67% (inactive)"}
{"compound": "O=C(CC1SC(=Nc2ccccc2F)N(CCN2CCOCC2)C1=O)Nc1ccc(F)cc1F", "note": "(centres undefined)", "inhibition": "50.8% (active)"}
{"compound": "O=C(/C=C/c1ccc([N+](=O)[O-])cc1)NCCSCc1ccco1", "inhibition": "62.9% (active)"}
{"compound": "CN1CCN(C(=O)CCc2nc(-c3ccc(Cl)cc3)no2)CC1", "inhibition": "-4.14% (inactive)"}
{"compound": "Cc1ccc(CN2CCN(Cc3ccccc3-c3ccco3)CC2CCO)o1", "note": "(centres undefined)", "inhibition": "3.16% (inactive)"}
{"compound": "CN(C)c1ccnc(Nc2ccc(F)cc2)c1C#N", "inhibition": "-2.28% (inactive)"}
{"compound": "COCCN(CCOC)C(=S)Nc1ccccc1Cl", "inhibition": "-4.19% (inactive)"}
{"compound": "O=C(Nn1c(-c2ccccc2)nc2ccccc2c1=O)c1ccc([N+](=O)[O-])cc1", "inhibition": "-4.12% (inactive)"}
{"compound": "Cc1ccccc1N1C(=O)C(Oc2ccc(Cl)cc2)C1CNCC1CCCO1", "note": "(centres undefined)", "inhibition": "14.7% (inactive)"}
{"compound": "CCOc1ccc(CCN2C(=O)c3cccnc3C2=O)cc1OCC", "inhibition": "-10.8% (inactive)"}
{"compound": "CC(=O)c1ccc(-c2nnc(CCC(=O)N(C)Cc3cnc4ccccn34)o2)s1", "inhibition": "-0.67% (inactive)"}
